This passage reports Potency results from PubChem BioAssay (NCATS).

Experiment [1] in a line: BET inhibitor-based combinations targeting novel dependencies in MECOM-rearranged (r) AML: OCI-AML3 cell line (AID 2202232). Further: nearly all actives have a fitted effect of over 35% in size. The conditions noted are these: Potency: OCI-AML3 viability. The procedure, abridged: (§1)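 Luminescent ATP readout (CellTiter-Glo) after 48 hr drug exposure gives viability. Curves span 11 concentrations and are normalized to DMSO and empty wells. Activity is reported as area under the curve and its Z-transform within each cell line.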

A short description of experiment [2]: BET inhibitor-based combinations targeting novel dependencies in MECOM-rearranged (r) AML: MV-4-11 cell line (AID 2202233). Further: nearly all actives have a fitted effect of over 45% in size. The procedure, abridged: (§2)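 Luminescent ATP readout (CellTiter-Glo, 15 min at room temperature) after 48 hr drug exposure gave viability. Dose-response curves, normalized to DMSO and empty-well controls, were summarized as area under the curve and its mean-centred Z-score.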

Experiment [3] in a line: BET inhibitor-based combinations targeting novel dependencies in MECOM-rearranged (r) AML: HNT-34 cell line (AID 2202234). Further: nearly all actives have a fitted effect of over 35% in size. The procedure, abridged:
as §2

A short description of experiment [4]: BET inhibitor-based combinations targeting novel dependencies in MECOM-rearranged (r) AML: UCSD-AML1 cell line (AID 2202235). Further: nearly all actives have a fitted effect of over 40% in size. The procedure, abridged:
as §2

The nature of experiment [5]: BET inhibitor-based combinations targeting novel dependencies in MECOM-rearranged (r) AML: AML-191 cell line (AID 2202236; further: nearly all actives have a fitted effect of over 35% in size). In short, it runs like this: as §1
Experiment [6] is described as follows: BET inhibitor-based combinations targeting novel dependencies in MECOM-rearranged (r) AML: AML-194 cell line (AID 2202237; further: nearly all actives have a fitted effect of over 40% in size). The procedure, abridged:
as §1

Values joined by “and” are separate entries in the source; they are usually repeats but may differ in a detail not shown here. Equal entries are not always repeated. Inconclusive results are not listed. Active and inactive are the calls of the source. The call rests on the fitted dose curve; in most records, active means well fitted curve in the direction sought with a large enough effect; inconclusive means small, poorly fitted or top-dose-only effect, or another doubt; inactive means no such curve, though single readings can be large; an effect the other way counts as inactive or inconclusive.
Potency means the concentration at half of the fitted maximal effect.

Regarding `Clc1ccc(-c2nc3sccn3c2/C=N/OCc2ccc(Cl)c(Cl)c2)cc1`, the Potency entry in experiment [1], in experiment [2], in experiment [3], in experiment [4], in experiment [5] and in experiment [6] was “inactive” throughout.

`O=C(NC1CC1)c1cccc(-c2ccc3c(NC(=O)C4CC4)n[nH]c3c2)c1`: the Potency in experiment [1] was 10.5 µM (active); in experiment [2], 8.33 µM (active); in experiment [3], 3.32 µM (active); in experiment [4] it was 4.68 µM (active); in experiment [6], 4.68 µM (active).

Take `C=CCNC1=C2C[C@@H](C)C[C@H](OC)[C@H](O)[C@@H](C)/C=C(\C)[C@H](OC(N)=O)[C@@H](OC)/C=C\C=C(/C)C(=O)NC(=CC1=O)C2=O`: the Potency is 10.5 µM (active) in experiment [1]; 1.86 µM (active) in experiment [2]; 11.8 µM (active) in experiment [3]; 10.5 µM (active) in experiment [4]; 18.6 µM (active) in experiment [5]; 16.6 µM (active) in experiment [6].

Turning to `CC(C)n1c(/C=C/[C@H](O)C[C@H](O)CC(=O)O)c(-c2ccc(F)cc2)c2ccccc21`, the Potency in experiment [1] was 3.32 µM (active); in experiment [2], 11.8 µM (active); in experiment [3], 8.33 µM (active); in experiment [4], 11.8 µM (active).

As for `Cc1cc(C)c(CNC(=O)c2cc(-c3ccc(N4CCN(C)CC4)nc3)cc3c2c(C)cn3C(C)C)c(=O)[nH]1`, the Potency was 18.6 µM (active) in experiment [1]; 23.5 µM (active) and 20.9 µM (active) in experiment [2]; 23.5 µM (active) in experiment [3].

Take `COc1cc(=C2C=c3ccccc3=N2)[nH]/c1=C/c1[nH]c(C)cc1C`: the Potency is 2.63 µM (active) in experiment [1]; 2.35 µM (active) in experiment [2]; 3.72 µM (active) in experiment [3]; 3.32 µM (active) in experiment [4]; 2.35 µM (active) in experiment [5]; 5.9 µM (active) in experiment [6].

As to `CN1CCN(Cc2ccc(Nc3ncc(Cl)c(Nc4ccccc4S(=O)(=O)N(C)C)n3)cc2)CC1`, the Potency in experiment [1] is 0.191 µM (active); in experiment [2] it was 0.0539 µM (active); in experiment [3], 0.108 µM (active); in experiment [4] it was 0.135 µM (active); in experiment [5], 0.152 µM (active); in experiment [6], 0.215 µM (active).

Regarding `CC(C)C[C@H](NC(=O)c1cc2ccccc2s1)C(=O)N1CCN(C(=O)[C@H](CO)NS(=O)(=O)c2ccc(Cl)cc2Cl)CC1`, the values for the Potency in experiment [1], in experiment [2] and in experiment [3] were 18.6 µM (active), 23.5 µM (active) and 26.3 µM (active), respectively. For the same compound, the Potency entry in experiment [4] is “inactive”.

Consider `N#Cc1c(N)nc(N)nc1N[C@H](c1nc2c(F)ccc(Cl)c2c(=O)n1-c1cccnc1)C1CC1`, for which the Potency in experiment [1] was 6.61 µM (active); in experiment [2], 3.32 µM (active); in experiment [3], 16.6 µM (active); in experiment [4], 5.9 µM (active).

For `CC1(C)O[C@@H]2C[C@H]3[C@@H]4CCC5=CC(=O)C=C[C@]5(C)[C@H]4[C@@H](O)C[C@]3(C)[C@]2(C(=O)CO)O1`, the Potency result in experiment [1], in experiment [2], in experiment [3], in experiment [4] and in experiment [5] was “inactive” in each case. Besides, in experiment [6], the Potency is 0.332 µM (active).

With `O=C(NC[C@H](O)CO)c1ccncc1Nc1ccc(I)cc1F`, the Potency in experiment [1] is 0.0332 µM (active); in experiment [2] it was 5.9 µM (active); in experiment [3], 0.468 µM (active); in experiment [4] it was 0.372 µM (active); in experiment [5], 0.525 µM (active).

For the compound `CC[C@@]1(O)C[C@H](O[C@H]2C[C@H](N(C)C)[C@H](O[C@H]3C[C@H](O)[C@H](O[C@H]4CCC(=O)[C@H](C)O4)[C@H](C)O3)[C@H](C)O2)c2c(cc3c(c2O)C(=O)c2c(O)cccc2C3=O)[C@@H]1C(=O)OC`, the Potency in experiment [1] is 3.32 µM (active); in experiment [2], 0.742 µM (active); in experiment [3], 3.32 µM (active); in experiment [4], 2.35 µM (active); in experiment [5], 2.95 µM (active); in experiment [6], 3.72 µM (active).

`COC1(c2sc3c(N4CCOCC4)nc(-c4cnc(N)nc4)nc3c2C)COC1`: the Potency in experiment [1] is 0.525 µM (active); in experiment [2], 0.59 µM (active); in experiment [3] it was 0.468 µM (active); in experiment [4], 0.186 µM (active).

For the compound `CC(=O)O[C@@]12CO[C@@H]1C[C@H](O)[C@@]1(C)C(=O)[C@H](O)C3=C(C)[C@@H](OC(=O)[C@H](O)[C@@H](NC(=O)OC(C)(C)C)c4ccccc4)C[C@@](O)([C@@H](OC(=O)c4ccccc4)[C@H]21)C3(C)C`, the Potency was 0.0033 µM (active) in experiment [1]; 0.0042 µM (active) in experiment [2]; 0.0037 µM (active) in experiment [3]; 0.0047 µM (active) in experiment [4]; 0.0132 µM (active) in experiment [5]; 0.0148 µM (active) in experiment [6].

For `Nc1ncccc1-c1nc2ccc(-c3ccccc3)nc2n1-c1ccc(C2(N)CCC2)cc1`, the Potency in experiment [1] is 18.6 µM (active); in experiment [2] it was 11.8 µM (active); in experiment [3] it was 16.6 µM (active); in experiment [4], 16.6 µM (active); in experiment [5], 18.6 µM (active); in experiment [6], 29.5 µM (active).

In the case of `C[C@]12CCCN1CC1=NNC(=O)c3cc(F)cc4[nH]c2c1c34`, the Potency in experiment [1] was 20.9 µM (active); in experiment [2], 2.63 µM (active); in experiment [3] it was 5.9 µM (active); in experiment [5], 18.6 µM (active).

For the compound `CCCCC(=O)OCC(=O)[C@]1(O)Cc2c(O)c3c(c(O)c2[C@@H](O[C@H]2C[C@H](NC(=O)C(F)(F)F)[C@H](O)[C@H](C)O2)C1)C(=O)c1c(OC)cccc1C3=O`, the Potency is 0.59 µM (active) in experiment [1]; 0.235 µM (active) in experiment [2]; 1.86 µM (active) in experiment [3]; 0.833 µM (active) in experiment [4]; 1.66 µM (active) in experiment [5].

`CC(=O)N1CCC(Nc2cc(C(=O)NC[C@H](O)CN3CCc4ccccc4C3)ncn2)CC1`: the Potency in experiment [1] was 0.0042 µM (active); in experiment [2], 0.0417 µM (active). For the same compound, the Potency entry in experiment [3], in experiment [4] and in experiment [6] was “inactive” throughout.

With `CC1(C)CCC2(CC1)N[C@@H](C(=O)N[C@@H]1CC[C@@H](C(N)=O)OC1)[C@H](c1ccnc(Cl)c1F)[C@]21C(=O)Nc2cc(Cl)ccc21`, the Potency was 0.715 µM (active) in experiment [1]; 0.0715 µM (active) in experiment [2]; 0.16 µM (active) in experiment [3]; 0.201 µM (active) in experiment [4]; 0.358 µM (active) in experiment [5]; 0.637 µM (active) in experiment [6].

Regarding `c1ccc(-c2cc(CCC3CCNCC3)c3ccccc3n2)cc1`, the Potency in experiment [1] was 20.9 µM (active); in experiment [2], 20.9 µM (active); in experiment [3], 20.9 µM (active); in experiment [4], 26.3 µM (active); in experiment [5], 20.9 µM (active); in experiment [6], 26.3 µM (active).
